Compound activity deposited in PubChem by several laboratories.
zVAD death inh = blocks zVAD induced death of L929 cells. L929 zVAD necroptosis rescue, ATP luminescence, 24 h; with zVAD 60 µM. viability rescue, % at 10 µM. 220,000 compounds, 0.38% hits;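 active = activation, scaled between plate controls, above about 75%, limit read from the data; inactive = activation under that limit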;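 note: 0% = zVAD with DMSO and 100% = DMSO alone without zVAD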
TNF necrop inh = inhibitors of TNF-alpha induced necroptosis in Jurkat FADD-/- cells | Jurkat FADD-/- TNF necroptosis rescue, ATP luminescence, 24 h; 0 = TNF only, 100 = no-TNF cells | activation (protection from cell death), % at 10 µM | 220,000 compounds, 0.068% hits | AID 463075;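 active = activation, meaning protection from cell death, of at least 50% relative to plate controls; inactive = activation below 50%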;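 note: necroptosis triggered by 40 ng/mL TNF-alpha added together with compound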
Hsp70 act = transcriptional activators of Hsp70; 200,000 compounds, 0.04% hits; HeLa Hsp70 promoter luciferase reporter, luminescence; scaled: vehicle 0, proteasome-inhibitor control 100%; AID 1203; activation, % at 10 µM;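 active = activation above the mean across all tested compounds plus 3 SD, cutoff set per campaign, cut at about 5.5% in these data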;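 note: 100% = MG132 at 30 µM as the positive control and 0% = DMSO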
HSF-1 act = increases HSF-1 driven luciferase reporter signal | NIH3T3-HGL HSF-1 luciferase reporter, MG132, 8 h; 100% = twice DMSO control signal | activation, % at 9 µM | 300,000 compounds, 1.7% hits | AID 504408;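 active = mean replicate activation of at least 50% with a set share of replicates each reaching 50%; inconclusive = only one of those two conditions met; inactive = mean below 50% and too few replicates reaching it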;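 note: 0% = median of the neutral control wells and 100% = twice that signal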
* marks the source's active call; other numbers are inactive results; ? = inconclusive; nt = no result shown. A selection: hits, their analogues and other compounds. The true share with any hit is near 1.9%.

SMILES	zVAD death inh	TNF necrop inh	Hsp70 act	HSF-1 act
COc1ccccc1-n1cc(-c2ccc(Br)cc2)[nH]c1=S	nt	nt	nt	18.4
Cc1cc(=O)oc2cc(NC(=O)c3ccccc3Cl)ccc12	nt	nt	nt	62.5*
COc1ccc(-c2cnnc(N/N=C/c3ccc(O)cc3)n2)cc1	0.6	2.7	-0.1	100.9*
CCN(CC)c1ccc2c(Cl)c(Br)c(=O)oc2c1	61.8	-20.4	-0.5	325.6*
c1ccc(CSc2nnc3ccc(-c4ccco4)nn23)nc1	2.6	-0.1	0.1	-16.3
CCNC(=O)COC(=O)c1cccc(Br)c1	0.7	2.2	nt	0.6
Cc1ccn2c(C(=O)N/N=C/c3ccc(Cl)cc3)c(C)nc2c1	nt	nt	nt	14.7
Cc1nc(C)c(-c2csc(Nc3ccc(F)cc3)n2)s1	1.9	-0.1	0.4	65.4*
CC(/C=N/NC(=O)c1sc(N)nc1C)=C\c1ccccc1	4.1	0.8	0.1	74.7*
Cc1cc(C)cc(NC(=S)N(Cc2ccc(Cl)cc2)Cc2ccc(C(=O)O)cc2)c1	3.7	1.7	-0.5	16.7
CC(/C=C/c1ccccc1)=N/NC(=O)Cn1nnc(N)n1	-0.3	0.9	nt	3.3
N#C/C(=C\c1cccs1)C(=O)Nc1nccs1	1.6	-0.2	-0.1	60.0*
COc1ccc2oc(-c3ccc(C)c(NC(=O)c4ccc(N5CCOCC5)c([N+](=O)[O-])c4)c3)nc2c1	2.4	-4.8	0.2	80.7*
COc1ccccc1N1CCN(C(=O)c2ccc3c(Cl)c4c(nc3c2)CCCC4)CC1	nt	-4.9	-0.2	40.3
COc1ccc(C(=O)N=C2SC3CS(=O)(=O)CC3N2c2ccc(N(C)C)cc2)cc1OC (centres undefined)	nt	nt	nt	0.5
O=C(Nc1ccccc1O)c1ccccc1O	0.0	-2.3	-0.1	32.9
CN1CCSc2ccc(C(=O)Nc3cccc(F)c3)cc21	4.8	-2.3	nt	159.8*
COc1ccc(-n2nnc3c(SC(C(C)=O)C(=O)N(C)C)ncnc32)cc1 (centres undefined)	nt	nt	nt	-2.3
Cc1cnc(NC(=O)C2(c3ccccc3)CC2)s1	3.1	62.9*	-0.2	9.2
Cc1cc(NC(=S)N(Cc2ccc(Cl)cc2)Cc2ccc(C(=O)O)cc2)ccc1Cl	1.7	1.3	0.4	80.1*
O=C(CSc1nc2ccccc2c2nc3ccccc3n12)NCc1ccco1	0.5	0.2	-0.4	103.3*
COc1ccc(-c2cc(-c3ccccc3O)[nH]n2)cc1	0.3	-3.6	0.1	85.1*
CCCCN(C)CCNC(=O)CCn1nc(-c2ccc(C)cc2)ccc1=O	nt	nt	nt	6.4
COc1ccc(/C=C/C(=O)c2cc(Br)ccc2OC(=O)c2ccco2)cc1OC	nt	1.0	-0.5	18.3
C#CCOCCOCCOCCNc1nc(N2CCN(C(=O)[C@H](Cc3ccc(O)cc3)n3cc(CCO)nn3)CC2)nc(N2CCN(C(=O)[C@H](Cc3ccc(O)cc3)n3cc(CCO)nn3)CC2)n1	5.3	2.8	-0.3	-15.8
SMILES	zVAD death inh	TNF necrop inh	Hsp70 act	HSF-1 act
Clc1cccc(/C=N/N2CCN(Cc3ccccc3)CC2)c1	nt	nt	nt	27.2
Cc1nc(N)sc1C(=O)N/N=C/c1ccccc1[N+](=O)[O-]	0.2	-0.5	0.3	33.7
COc1ccc(NC(=O)C(=O)Nc2cccc3cccnc23)cc1OC	nt	nt	nt	26.5
CCn1c2ccccc2c2nnc(SCC(=O)N3CC(C)OC(C)C3)nc21 (centres undefined)	0.0	-5.1	-0.3	-9.5
CC1=NN(c2ccccc2)C(=O)/C1=C\C=C\c1ccccc1	3.9	-26.7	nt	97.6*
CC(C)c1ccc(N(C(=O)CNC(=O)c2ccco2)C(C(=O)NC2CCCC2)c2ccncc2)cc1 (centres undefined)	nt	nt	nt	168.4*
CCn1c(O)c(C=NCc2ccccc2)sc1=S	-0.6	68.1*	nt	23.3
CCOC(=O)Cc1csc(SCC(=O)Nc2cccc(C#N)c2)n1	0.3	-1.7	-0.2	-2.9
Cc1occc1C(=O)N1CCC2(CCCN(Cc3ccc(F)c(F)c3)C2)C1 (centres undefined)	nt	nt	nt	-6.2
COc1ccc(-c2cnc3c(-c4ccc(F)cc4)cnn3c2N)cc1	nt	nt	nt	32.6
CCN1C(=O)S/C(=C/c2ccc(Sc3nc4ccccc4[nH]3)o2)C1=O	1.1	1.6	-0.5	58.0*
CC1=Nc2cc(C(=O)O)ccc2Sc2c(C)ccc(C)c21	1.4	0.2	-0.2	101.0*
O=C(c1ccc(-c2ccccc2)cc1)c1ccc([N+](=O)[O-])cc1	0.8	-1.8	nt	2.1
Nc1c(Nc2ccccc2)c2ccccc2oc1=O	0.0	-4.0	-0.1	87.8*
Cc1ccc(S(=O)(=O)Nc2cccc3cccnc23)cc1	0.2	-13.1	0.1	81.3*
COC(=S)Nc1cccc(C(F)(F)F)c1	1.0	0.5	nt	-2.9
CCOC(=O)c1sc2c(c1C)C(c1cccs1)C1=C(CCCC1=O)N2 (centres undefined)	1.4	-6.5	0.2	79.3*
Cn1c(=O)cc(OCCCC(=O)Nc2ccccn2)c2ccccc21	89.0*	5.7	-0.1	29.2
CCOC(=O)c1sc(=NC(=O)c2cccs2)n(C)c1C	0.7	3.9	0.1	52.9*
Cc1ccc(Nc2nc(CSc3nnnn3C)cs2)cc1	0.0	0.1	-0.1	26.6
CC(=O)Nc1ccc(N=Cc2c(O)c3ccccc3oc2=O)cc1	nt	nt	nt	63.2*
COc1ccc(N2CCN(C(=O)Nc3cccc(C(F)(F)F)c3)CC2)cc1	0.3	2.4	-0.4	9.6
CCOC(=O)C(C(=O)OCC)c1cc(Br)c2noc3c2c1C(=O)c1ccccc1-3	36.9	-16.3	-0.4	51.9*
O=c1cc(CSc2ccc(Cl)cc2)nc(N2CCCCC2)[nH]1	0.1	-10.7	0.2	64.6*
Cc1nc(CSc2ccc(Br)cc2)cs1	nt	nt	nt	16.9
SMILES	zVAD death inh	TNF necrop inh	Hsp70 act	HSF-1 act
Cc1oc(-c2ccccc2F)nc1CSCC(=O)NCc1ccc2c(c1)OCO2	0.1	-2.4	-0.1	-1.2
O=C(NC(C(=O)c1ccccc1)N1CCCCC1)c1ccccc1 (centres undefined)	0.1	-1.0	-0.2	81.9*
c1ccc(-c2nc(-c3cccs3)[nH]c2-c2ccccc2)cc1	0.8	-6.5	-0.3	15.7
O=C(Nc1ccc2c(c1)C(=O)NC2=O)c1ccc2ncsc2c1	1.2	-0.9	0.1	-24.4
Cc1ccc2nc(-c3cccc(S(=O)(=O)N(C)C)c3)cn2c1	0.3	-3.3	0.2	15.6
CN(Cc1ccccc1)c1nc2c(c(=O)[nH]c(=O)n2C)n1Cc1ccccc1Cl	-0.3	-0.9	-0.1	78.4*
O=c1[nH]c(COc2ccc(Cl)cc2Br)nc2ccccc12	nt	nt	nt	60.6*
O=C(NP(=O)(N1CCCC1)N1CCCC1)C1=C(N2CCOCC2)/C(=C/c2cccc([N+](=O)[O-])c2)CC1	2.3	-0.3	-0.3	21.3
CCC(=O)Nc1ccc(NC(=O)c2cccc3c(Br)cccc23)cc1	nt	nt	nt	-5.1
